The panel holds about 83,000 compounds, 20% with a hit somewhere; the sample as a whole holds those more often.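 Step 1: grow cells in 96-well plates. Step 2: add test compound at a single concentration. Step 3: incubate 48 h. Step 4: record percent growth.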 Unmarked numbers belong to inactive results. Calls of active or inactive are those of the source. The calls were made as follows: active = growth percent below 10; inactive = the rest.

The subject of one experiment is SK-MEL-5 melanoma. The experiment can be described thus: NCI-60 one-dose screen, 48 h (100 = growth as untreated, 0 = no growth, -100 = all killed). The settings on record: 10 µM unless noted.
With `Cc1ccc(/C=N/Nc2nc(Nc3ccccc3)nc(Nc3ccc(S(N)(=O)=O)cc3)n2)cc1`, the growth was 76%.
On the same count and under the same terms, as for `Cc1ccc(S(=O)(=O)NCCCNc2nc(Nc3ccc(N4CCN(C)CC4)cc3)nc3ccsc23)cc1`, the figure is -84.1% (active); as for `CC(C)=CCC[C@](C)(O)[C@H]1CC[C@]2(C)[C@@H]1CC[C@@H]1[C@@]3(C)CC[C@H](N)C(C)(C)[C@@H]3CC[C@]12C`, 84.2%; as for `NNc1nnc2nc(Nc3ccccc3)nc(Nc3ccc(S(N)(=O)=O)cc3)n12`, 101%.

The subject of a further experiment is UACC-62 melanoma. Described as above. The settings on record: 10 µM unless noted.
In the case of `COCCOc1ccc2ncc(C#Cc3cncc(C(=O)Nc4ccc(CN5CCN(C)CC5)c(C(F)(F)F)c4)c3)n2n1`, the growth is 31.5%.
Same read-out and setting: for `CCOC(=O)c1c(N)c(C#N)cn1Cc1ccc(Cl)cc1Cl` the value was 59.8%; for `Cc1ccc(Nc2nc(SC(C)C)nc(-c3ccccc3)c2C#N)cc1`, 95.5%; for `O=C(CSc1nc2ccccc2c(=O)n1-c1ccc(Cl)c(Cl)c1)Nc1ccc(S(=O)(=O)Nc2ccc(Cl)nn2)cc1`, 85%.
Same read-out and setting: as for `N#Cc1cnc2ccc(-c3cnc4n[nH]nc4c3)cc2c1N1CCc2cc(F)c(Cl)cc21`, the figure is 2.13% (active); as for `CNC(=O)Nc1ccc(Nc2cc(-c3ccc(-n4cccn4)cc3)[nH]n2)c(C)c1`, 114%.
For `CN1CCN(Cc2ccc(NC(=O)c3cncc(C#Cc4cnc5ccc(N)nn45)c3)cc2C(F)(F)F)CC1`, the growth is 70.8%.
Regarding `Cc1cc(=O)oc2cc(OCCCOc3ccc(/C=C/C(=O)Nc4ccc(Br)cc4)cc3)ccc12`, the growth was 94.5%.
On the same count and under the same terms, for `C/C(CC1(O)C(=O)Nc2ccccc21)=N\O` (centres undefined) the value was 99.7%; for `Cc1ccc2c(n1)C(=O)C(Cl)=C(Nc1ccccc1C(=O)OC(C)(C)C)C2=O`, 79%; for `COc1ccc(/C=N\NC(=O)c2cnn(CC(O)c3ccccc3)c2N)cc1OCc1ccc(Cl)cc1` (centres undefined), 81.1%.
On to `NC(N)=NS(=O)(=O)c1ccc(N=Nc2c(N)nn(-c3ccc([N+](=O)[O-])cc3[N+](=O)[O-])c2N)cc1`, for which the growth was 95.2%.
Still for that read-out and setting: for `COc1ccccc1Cn1cc(C#N)c(N)c1C(=O)c1ccc(Br)cc1` the value was 69.7%; for `CC(=C(c1ccc(OCCN2CCCC2)cc1)c1ccc(OCCN2CCCC2)cc1)c1ccc(Cl)cc1`, -64.7% (active); for `CCN(CC)CCOc1ccc(C(=C(C)Cc2ccc(OC)cc2)c2ccc(OCCN(CC)CC)cc2)cc1`, -37.6% (active).
On the same count and under the same terms, as for `Fc1ccc(-c2cn3c(-c4c[nH]c5ccc(Br)cc45)csc3n2)cc1`, the figure is 65.7%; as for `CC1=C(C)C(=O)C(Nc2cccc(C(=O)OC(C)(C)C)c2)=CC1=O`, 65.6%; as for `CSc1ccc(/C(=N/N=C(N)N)c2ccc(Cl)cc2)cc1`, 7.53% (active).
Still for that read-out and setting: for `O=C(/C=C/Nc1ccc(S(=O)(=O)Nc2ncccn2)cc1)c1ccc(N=Cc2c(O)[nH]c3ccccc23)cc1` the value was 108%; for `N#Cc1c(-c2cccs2)cc(-c2cnccn2)nc1SCC(=O)N/N=C/c1cccs1`, 55.6%.
Regarding `O=S(=O)(NCCCNc1nccc(-c2[nH]c(-c3ccccc3)nc2-c2ccc(F)c(O)c2)n1)c1ccccc1`, the growth was 19.6%.
The same measure, in the same setting: for `CC1(C)CC[C@]2(C(=O)NCCCCCCN(CCCN)CCCN)CC[C@]3(C)C(=CC[C@@H]4[C@@]5(C)CC[C@H](O)C(C)(C)[C@@H]5CC[C@]43C)[C@@H]2C1` the value was 88.1%; for `CCOC(=O)c1c(NCC(=O)Nc2cccc([N+](=O)[O-])c2)sc(C(C)=O)c1C`, -19.6% (active); for `O=c1oc2ccc(-c3ccc(F)cc3F)cc2c(=O)n1-c1ccc(Br)cc1F`, 21.1%.
Consider `Cc1ccc2c(n1)C(=O)C(Cl)=C(Nc1cccc(C(=O)OC(C)(C)C)c1)C2=O`, for which the growth was 90.7%.
Consider `C/C(=C(\c1ccc(O)cc1)c1ccc(OCCN2CCCCCC2)cc1)c1ccc(Cl)cc1`, for which the growth is -85.1% (active).
On the same count and under the same terms, as for `CC1=C(C)C(=O)C(Nc2cccc(C(F)(F)F)c2)=C(Br)C1=O`, the figure is 80.8%; as for `CC(C)C(/C=C/c1[nH]ncc1-c1cc(Cl)ccc1O)N1CCOCC1` (centres undefined), 87.1%; as for `Fc1cccc(Cl)c1/C=N/Nc1nc(N/N=C/c2c(F)cccc2Cl)nc(N2CCCCC2)n1`, 18.3%.
On the same count and under the same terms, as for `COc1ccc(C2C(C#N)=C(/N=C/c3ccc(Cl)cc3)Oc3c2sc2c(C)cccc32)cc1` (centres undefined), the figure is 23%.
The same measure, in the same setting: as for `O=C(CCCCCCNC(=O)C(O)(O)C(F)(F)F)Nc1ccc(Cl)cc1`, the figure is -18.8% (active); as for `O=C1C(SCc2ccccc2)=C(Cl)CN1c1ccc(Cl)cc1`, 93.5%.
`Cc1ccc(-c2nc(SCC(=O)c3ccccc3)nc(Nc3ccc(S(N)(=O)=O)cc3)c2C#N)cc1`: the growth was 80.3%.
On the same count and under the same terms, for `O=C1C(N2CCN(c3ccccc3)CC2)=C(Cl)C(=O)c2ncccc21` the value was 61.8%; for `C#Cc1nc(C(=O)NCCCCCCC(=O)NO)cs1`, -63.1% (active).
Still for that read-out and setting: for `C[C@H](Nc1ncnc2ccc(-c3cnc(Cl)c(NS(C)(=O)=O)c3)cc12)c1ccccc1` the value was -57.8% (active); for `Cc1ccc(/C=N/Nc2nc(Nc3ccccc3)nc(Nc3ccc(S(N)(=O)=O)cc3)n2)cc1`, 91.3%; for `Cc1ccc(S(=O)(=O)NCCCNc2nc(Nc3ccc(N4CCN(C)CC4)cc3)nc3ccsc23)cc1`, -48.3% (active).
Still for that read-out and setting: as for `CC(C)=CCC[C@](C)(O)[C@H]1CC[C@]2(C)[C@@H]1CC[C@@H]1[C@@]3(C)CC[C@H](N)C(C)(C)[C@@H]3CC[C@]12C`, the figure is 91%.
For the compound `NNc1nnc2nc(Nc3ccccc3)nc(Nc3ccc(S(N)(=O)=O)cc3)n12`, the growth was 95.8%.

These data come from PubChem BioAssay (NCI).
